# This is one part of the list. Inconclusive results are not listed. Active and inactive are the calls of the source. The call rests on the fitted dose curve; in most records, active means well fitted inhibition curve with a large enough effect; inconclusive means small, poorly fitted or top-dose-only effect; inactive means no such curve, though single readings can be large or run the other way.
# Target: RecQ-like DNA helicase BLM (Homo sapiens) (UniProt P54132)
# Assay: qHTS Confirmation Assay for Inhibitors of Bloom's syndrome helicase (BLM); further: nearly all actives have a fitted effect of over 45% in size
# Details: BLM DNA unwinding, fluorescence quenching, biochemical
# Source text: Survival of cells and the faithful propagation of the genome depend on elaborate mechanisms of detecting and repairing DNA damage. Treatment of advanced cancer relies on radiation therapy or chemotherapy, which kill cancer cells by causing extensive DNA damage. It is often found, that cancer cells develop resistance to therapy through enhanced activity of DNA repair functions; this has led to an increased interest in developing drugs that interfere with DNA repair, which could sensitize cancer cells to conventional therapy. This validation qHTS assay pertains to human BLM, which is important in resolving abnormal DNA structures formed during replication or homologous recombination. Shutting down the expression of BLM leads to chromosomal instability and higher radiation sensitivity in cultured cells. The validation assay was a fluorescence quenching based kinetic qHTS for BLM Helicase DNA unwinding. The activity was measured as ATP-dependent separation of a 20-bp DNA duplex extended by 30-nt single-stranded tails (forked duplex). The forked DNA substrate was tagged with rhodamine fluorophore (carboxytetramethyl rhodamine, TAMRA) and BHQ-2 (Black Hole Quencher 2) dark quencher. Strand separation results in an increase in the fluorescence of TAMRA (excitation 525 nm, emission 598 nm). […]
# Potency means the concentration at half of the fitted maximal effect.
# RecQ-like DNA helicase BLM (Homo sapiens), sequence (P54132 whole entry, looked up): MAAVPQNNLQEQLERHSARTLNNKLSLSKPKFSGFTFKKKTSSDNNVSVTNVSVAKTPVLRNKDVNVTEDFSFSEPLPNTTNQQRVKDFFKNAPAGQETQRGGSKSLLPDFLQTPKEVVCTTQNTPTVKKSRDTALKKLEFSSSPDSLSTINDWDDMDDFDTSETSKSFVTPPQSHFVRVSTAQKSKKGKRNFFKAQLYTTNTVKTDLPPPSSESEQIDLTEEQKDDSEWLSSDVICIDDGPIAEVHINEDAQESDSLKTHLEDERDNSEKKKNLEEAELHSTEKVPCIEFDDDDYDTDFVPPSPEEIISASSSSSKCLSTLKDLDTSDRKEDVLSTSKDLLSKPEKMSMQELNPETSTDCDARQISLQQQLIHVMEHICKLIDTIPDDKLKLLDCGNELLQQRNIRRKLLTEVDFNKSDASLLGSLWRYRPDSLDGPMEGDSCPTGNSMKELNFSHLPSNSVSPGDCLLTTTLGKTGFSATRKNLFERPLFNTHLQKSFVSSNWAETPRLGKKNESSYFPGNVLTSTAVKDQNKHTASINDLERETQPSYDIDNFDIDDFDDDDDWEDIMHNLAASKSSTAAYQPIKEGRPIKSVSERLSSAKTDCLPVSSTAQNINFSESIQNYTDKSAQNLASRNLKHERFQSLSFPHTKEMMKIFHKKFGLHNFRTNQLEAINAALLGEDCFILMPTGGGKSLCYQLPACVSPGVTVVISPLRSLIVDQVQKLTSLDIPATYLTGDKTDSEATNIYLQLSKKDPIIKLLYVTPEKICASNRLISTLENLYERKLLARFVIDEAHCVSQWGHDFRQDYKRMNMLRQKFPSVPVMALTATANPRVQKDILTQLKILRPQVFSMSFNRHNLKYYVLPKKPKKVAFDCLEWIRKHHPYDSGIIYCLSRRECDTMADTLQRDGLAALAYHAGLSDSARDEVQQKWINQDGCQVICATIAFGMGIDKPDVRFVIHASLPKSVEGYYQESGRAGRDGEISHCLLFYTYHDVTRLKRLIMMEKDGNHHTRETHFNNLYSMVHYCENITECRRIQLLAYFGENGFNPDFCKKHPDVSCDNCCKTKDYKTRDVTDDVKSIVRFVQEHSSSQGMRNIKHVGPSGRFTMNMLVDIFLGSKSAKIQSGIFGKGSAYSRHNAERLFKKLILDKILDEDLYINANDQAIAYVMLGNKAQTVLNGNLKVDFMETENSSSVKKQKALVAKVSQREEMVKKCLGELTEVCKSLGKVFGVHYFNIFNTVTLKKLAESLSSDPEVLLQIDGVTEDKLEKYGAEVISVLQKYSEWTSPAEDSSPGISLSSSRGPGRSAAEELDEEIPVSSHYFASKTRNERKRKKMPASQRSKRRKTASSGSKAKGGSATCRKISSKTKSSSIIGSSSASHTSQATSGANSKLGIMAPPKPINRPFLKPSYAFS
compound,measurement,value
O=C(O)c1cc[c]([Sb](=[O])([OH])[OH])cc1[N+](=O)[O-],Potency,8.57 µM (active)

# — PubChem BioAssay AID2585 (National Center for Advancing Translational Sciences (NCATS), 2010)
